Rows were chosen to be rich in hits. Some 1.4% of all compounds tested hit in one or more screens of this group.
RE007 growth inh: less growth of the S. pombe RE007 Vpr strain | AID 651644 | S. pombe RE007 Vpr strain, BacTiter-Glo ATP luminescence, 24 h | 360,000 compounds, 0.21% hits | Potency, µM (top dose mostly 92.2 µM), usual class: inhibitors; active = well fitted falling curve with a large enough effect; inconclusive = small, poorly fitted or top-dose-only effect; inactive = no such curve, though single readings can be large or run the other way; note: nearly all actives have a fitted effect of over 50% in size
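Fission yeast strain RE007, carrying one chromosomally integrated HIV-1 vpr copy, was seeded at OD 0.01 in PMG+AL medium with 23 nL pinned compound. After 24 h at 30 °C and 99% humidity, viability was read by BacTiter-Glo luminescence.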
AmpC detergent: AmpC beta-lactamase inhibition with detergent present. AmpC hydrolysis of nitrocefin, absorbance 480 nm, 0.01% Triton. Potency, µM (series often up to 114 µM), most hits filed as inhibitors. 370,000 compounds, 0.041% hits; note: nearly all actives have a fitted effect of over 25% in size
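AmpC (5.3 nM in the dispensed reagent) in 20 mM phosphate pH 7.0 with 0.01% (detergent screen) or 0.0001% Triton X-100 was preincubated with compounds for 15 min at room temperature. Nitrocefin was then added from an 800 uM solution, and hydrolysis was followed at 480 nm.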
Giardia FBPA inh-1: inhibitors of Giardia lamblia fructose-1,6-bisphosphate aldolase. Potency, µM (series often up to 59.6 µM), usual class: inhibitors. 290,000 compounds, 0.71% hits. A8B2U2. AID 2451. purified Giardia FBPA; note: nearly all actives have a fitted effect of over 55% in size
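Giardia FBPA (40 nM reagent) was preincubated 10 min at RT with compound (up to 57.5 uM final), then substrate plus GAPDH/TPI/NAD/arsenate coupling system with diaphorase/resazurin was added; resorufin fluorescence (525/598 nm) was read after 20 min.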
AmpC inh no detg: blocks E. coli AmpC beta-lactamase in detergent-free assay; P00811; 330,000 compounds, 0.52% hits; AmpC nitrocefin hydrolysis, absorbance 480 nm, 0.0001% Triton; Potency, µM (doses to about 57.1 µM), hits mostly inhibitors; AID 485341; note: nearly all actives have a fitted effect of over 20% in size
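20 mM phosphate pH 7.0 + 0.01% (detergent screen) or 0.0001% Triton X-100; 5.3 nM AmpC reagent; cpd preinc 15 min RT; nitrocefin (800 uM stock) to start; A480 q20 s × 4 min; Activity was normalised to no-enzyme and no-compound control wells.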
LmPK inhibitor: LmPK (Leishmania mexicana) enzyme inhibition; Q27686; 290,000 compounds, 0.37% hits; purified LmPK, Kinase-Glo ATP luminescence, 1 h; Potency, µM (highest dose often 57.5 µM), actives largely listed as inhibitors
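qHTS format; LmPK 0.1 nM; substrates PEP 0.5 mM and ADP 0.1 mM. One-hour room-temperature incubation, then coupled luciferase luminescence; 0.5 nM enzyme wells mark activation.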
TbPYK inhibitor: blocks Trypanosoma brucei pyruvate kinase; Q57TT1; TbPYK enzyme, Kinase-Glo Plus ATP luminescence, 45 min; Potency, µM (doses to about 76.8 µM), most hits filed as inhibitors; 410,000 compounds, 0.12% hits; AID 624173; note: nearly all actives have a fitted effect of over 50% in size
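ADP (130 uM final) triggers the TbPYK reaction after compound addition; incubation is 45 min at room temperature. Kinase-Glo Plus is then added and luminescence imaged. Normalized data are fitted to concentration-effect curves.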
Giardia growth: inhibitors of Giardia lamblia growth | shares compounds with Giardia FBPA inh-1 | Giardia lamblia trophozoite growth inhibition | Potency, µM (doses to about 57.5 µM), usual class: inhibitors | 1,500 compounds, 5% hits;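 note: trophozoites exposed to compound for 48 h at 37 °C; nearly all actives have a fitted effect of over 70% in size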
Mammalian tox: mammalian cytotoxicity of Giardia aldolase inhibitor hits; 1,500 compounds, 4% hits; mammalian cell viability counter-screen, qHTS; shares compounds with Giardia FBPA inh-1; Potency, µM (titrated, usually from 57.5 µM), actives largely listed as inhibitors; AID 2786;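 note: Chinese hamster ovary cells used as mammalian cytotoxicity surrogate; viability measured as cellular ATP by luminescence; compound exposure lasted 48 h before reading; nearly all actives have a fitted effect of over 60% in size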
Giardia FBPA inh-2: confirmation of Giardia fructose-bisphosphate aldolase inhibitors; shares compounds with Giardia FBPA inh-1; purified Giardia aldolase enzyme activity, qHTS; Potency, µM (highest dose often 57.5 µM), actives largely listed as inhibitors; 1,500 compounds, 5% hits; AID 2787; note: nearly all actives have a fitted effect of over 45% in size
Rabbit FBPA inh: rabbit FBP aldolase inhibition by Giardia aldolase hits | 1,500 compounds, 4% hits | Potency, µM (highest dose often 57.5 µM), hits mostly inhibitors | AID 2794 | Rabbit muscle FBPA enzyme inhibition, selectivity counter-screen | shares compounds with Giardia FBPA inh-1; note: nearly all actives have a fitted effect of over 60% in size
Target sequence (P00883 whole entry, looked up): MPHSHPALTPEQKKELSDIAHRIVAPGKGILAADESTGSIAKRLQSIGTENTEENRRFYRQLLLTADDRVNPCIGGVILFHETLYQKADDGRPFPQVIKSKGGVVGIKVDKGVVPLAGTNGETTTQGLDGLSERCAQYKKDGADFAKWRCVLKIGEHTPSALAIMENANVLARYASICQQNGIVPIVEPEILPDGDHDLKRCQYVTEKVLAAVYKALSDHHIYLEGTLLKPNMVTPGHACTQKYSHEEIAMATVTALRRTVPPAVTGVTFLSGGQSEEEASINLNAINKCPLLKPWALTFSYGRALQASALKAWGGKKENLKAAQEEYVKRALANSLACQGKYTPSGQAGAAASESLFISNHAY
GAPDH coupling: counter-screen for Giardia aldolase inhibitors: GAPDH coupling enzyme; GAPDH coupling enzyme counterscreen, biochemical, qHTS; AID 2795; 1,500 compounds, 6% hits; Potency, µM (titrated, usually from 57.5 µM), usual class: inhibitors; shares compounds with Giardia FBPA inh-1; note: nearly all actives have a fitted effect of over 55% in size
Hits are given with their value; i = inactive; ? = inconclusive; nt = no result given; [ ] = another dose, or the depositor's remark. Unless noted, calls come from the whole dose curve; as a rule, active = well fitted curve in the direction sought with a large enough effect; inconclusive = small, poorly fitted or top-dose-only effect, or another doubt; inactive = no such curve, though single readings can be large; an effect the other way counts as inactive or inconclusive.

SMILES	RE007 growth inh	AmpC detergent	Giardia FBPA inh-1	AmpC inh no detg	LmPK inhibitor	TbPYK inhibitor	Giardia growth	Mammalian tox	Giardia FBPA inh-2	Rabbit FBPA inh	GAPDH coupling
CN1[C@@H]2CCC[C@@H]1CC(NC(=O)c1nn(C)c3ccccc13)C2 (stereo partly drawn)	nt	nt	nt	nt	nt	i	nt	nt	nt	nt	nt
CCCOc1ccc(NC(=O)CC2C(=O)N(c3ccc(Cl)cc3)C(=O)N2CCc2ccncc2)cc1 (stereo not drawn)	nt	i	nt	nt	nt	i	nt	nt	nt	nt	nt
CCCCn1cnc2c(=S)nc(N)[nH]c21	i	i	7.1µM	i	i	i	i	i	i	i	i
CC(C)OC(=O)CC1C(=O)NCCN1C(=S)NC(=O)c1ccc(F)cc1 (stereo not drawn)	i	i	15.8µM	i	i	i	i	i	i	i	i
CCCCCn1cnc2c(=S)nc(N)[nH]c21	nt	i	2.8µM	i	i	i	i	i	i	i	i
CC(=O)Oc1ccc(/C=N/NC2=NS(=O)(=O)c3ccccc32)cc1	i	?	7.94µM	i	i	i	i	i	i	i	i
Cc1ccccc1C(=O)N1CCC(C(=O)N2CCN(c3ncccn3)CC2)CC1	i	i	nt	i	nt	i	nt	nt	nt	nt	nt
CCOC(=O)c1nn(-c2ccc3c(c2)OCCO3)cc1O	i	?	i	i	?	i	nt	nt	nt	nt	nt
Cc1ccc(/C=N/Nc2cn[nH]c(=O)n2)o1	i	i	17.7µM	i	i	i	i[10.4 µM]	i	i	i	i
COc1ccc(/C=N/NC2=NS(=O)(=O)c3ccccc32)cc1	i	i	4.47µM	i	i	i	i[10.4 µM]	i	i	i	i
COc1ccc(NC(=O)CN(C)C(=O)COc2ccccc2Cc2ccccc2)cc1	i	i	nt	i	nt	i	nt	nt	nt	nt	nt
O=C(O)CCc1ncc(C(F)(F)F)cc1Cl	i	i	i	i	i	i	nt	nt	nt	nt	nt
Cc1ccc(/C=N/Nc2ccc3ccccc3n2)o1	i	i	i	i	?	i	nt	nt	nt	nt	nt
CCc1ccccc1NC(=O)c1nnn(Cc2ccc(Cl)cc2)c1N	nt	i	nt	nt	nt	i	nt	nt	nt	nt	nt
C[C@H]1[C@@H]2Cc3ccc(O)cc3[C@]1(C)CCN2CCc1ccccc1	nt	nt	nt	nt	nt	i	nt	nt	nt	nt	nt
COc1ccc2[nH]c(=O)c(CN(C(=O)c3cccc(Cl)c3)c3ccccc3OC)cc2c1	nt	i	nt	nt	nt	i	nt	nt	nt	nt	nt
Cc1ccc(-n2nc(C(=O)Nc3cccc(C#N)c3)c3c4ccccc4n(C)c3c2=O)cc1	nt	i	nt	nt	nt	i	nt	nt	nt	nt	nt
CC(C(=O)Nc1ccccc1F)N1CCN(C)CC1 (stereo not drawn)	nt	i	16µM	i	i	nt	i	i	i	i	i
O=c1nc(N/N=C/c2ccccn2)cn[nH]1	i	i	0.706µM	i	i	i	i	?	i	i	i
CN(C)/C=C1\C(=O)ON=C1c1ccccc1	i	i	i	i	i	i	nt	nt	nt	nt	nt
CC(=O)N1CCCc2cc(S(=O)(=O)N3CCC(C(=O)Nc4ccc(C)cc4Cl)CC3)ccc21	nt	i	nt	nt	nt	i	nt	nt	nt	nt	nt
S=c1[nH]cc(-c2ccccc2)n1-c1ccccc1Cl	i	i	i	?	?	i	nt	nt	nt	nt	nt
Cc1ccc(C)c(-n2c(-c3ccco3)n[nH]c2=S)c1	i	nt	nt	nt	nt	?	nt	nt	nt	nt	nt
CCCn1cnc2c(=S)nc(N)[nH]c21	i	i	4.5µM	i	i	?	i	i	?	i	i
COc1ccc(S(=O)(=O)N2CCC(N3CCN(Cc4ccccc4)CC3)CC2)cc1	i	i	13µM	i	i	i	i	i	i	i	i
COc1ccccc1-c1n[nH]c(=S)n1N	i	i	15.8µM	i	i	i	i	i	i	i	i

Assay outcomes: PubChem BioAssay, National Center for Advancing Translational Sciences (NCATS)
